This is a sample that favours compounds with a hit; in the whole collection about 19% have one here.
TGFb inhibitor – qHTS for Inhibitors of TGF-b. HepG2 CAGA-GFP TGF-b/SMAD3 reporter, GFP fluorescence, 18 h; TGF-beta stimulated, 500 pg/mL final. Potency, µM (top dose mostly 46.1 µM), inactives show at the top dose activity, negative = inhibition, most hits filed as inhibitors. 410,000 tested, 1.2% active. AID 588855, 2011; further: potency means the concentration at half of the fitted maximal effect; on the % scale 0 is the no-effect control and ±100 the full control effect; nearly all actives have a fitted effect of over 65% in size
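HEPG2 CAGA-GFP, 1000 cells/well; 2 h settle, 37 C; cpd via pin tool; TGF-b 500 pg/mL final; 18 h, 37 C; GFP imaging ex488/em500-530; %Activity normalised to -TGF-b and +DMSO controls; CRC fit, curve class.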
HepG2 viability – qHTS for Inhibitors of TGF-b: Cytotox Counterscreen; HepG2 CAGA-GFP viability, ATP luminescence, 18 h; Potency, µM (top dose mostly 46.1 µM), without a hit: at the top dose activity change, negative = cytotoxicity, actives largely listed as cytotoxic; 410,000 tested, 0.76% active; AID 588856, 2011; further: potency means the concentration at half of the fitted maximal effect
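CellTiter-Glo luminescence gave cytotoxicity after 18 hours at 37 degrees C. The cells were HepG2 CAGA-GFP in 1% FBS DMEM, stimulated with 500 pg/mL TGF-beta after compound addition. %Activity was normalised to no-cell wells (complete cell-killing) and DMSO (no toxicity), and curves were fitted and classified.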
TDP1 inh – qHTS Assay for Inhibitors of Tyrosyl-DNA Phosphodiesterase (TDP1). Tyrosyl-DNA phosphodiesterase 1 (Homo sapiens), Q9NUW8. recombinant TDP1, AlphaScreen DNA substrate cleavage. Potency, µM (titrated, usually from 130 µM), without a hit: at the top dose activity change, negative = inhibition, actives largely listed as inhibitors. 350,000 tested, 0.28% active. AID 485290, 2010; further: potency means the concentration at half of the fitted maximal effect; on the % scale 0 is the no-effect control and ±100 the full control effect; nearly all actives have a fitted effect of over 40% in size
Target sequence (Q9NUW8 whole entry, looked up): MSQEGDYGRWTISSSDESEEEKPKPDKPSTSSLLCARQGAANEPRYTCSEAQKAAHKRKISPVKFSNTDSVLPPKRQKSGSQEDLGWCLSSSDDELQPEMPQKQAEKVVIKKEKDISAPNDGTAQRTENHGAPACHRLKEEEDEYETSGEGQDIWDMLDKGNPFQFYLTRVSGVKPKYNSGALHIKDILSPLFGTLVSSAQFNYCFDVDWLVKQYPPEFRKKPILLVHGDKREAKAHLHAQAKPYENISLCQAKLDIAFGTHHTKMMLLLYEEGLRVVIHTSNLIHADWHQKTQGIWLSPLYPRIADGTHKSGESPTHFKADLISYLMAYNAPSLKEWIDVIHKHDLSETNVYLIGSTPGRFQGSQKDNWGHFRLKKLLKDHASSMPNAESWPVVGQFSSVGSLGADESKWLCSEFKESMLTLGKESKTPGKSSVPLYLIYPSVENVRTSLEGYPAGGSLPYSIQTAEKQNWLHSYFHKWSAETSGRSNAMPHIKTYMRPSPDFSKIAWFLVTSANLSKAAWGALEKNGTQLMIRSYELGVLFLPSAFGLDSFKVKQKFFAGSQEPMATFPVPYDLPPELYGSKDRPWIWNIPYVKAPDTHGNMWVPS
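Here, a 5' biotin and 3' phosphotyrosine-FITC DNA oligonucleotide reports Tdp1 activity: intact substrate bridges AlphaScreen beads, while cleavage leaves a 3' phosphate and drops signal. All incubations at room temperature.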
DT40 TDP1 CPT – qHTS for Inhibitors of human tyrosyl-DNA phosphodiesterase 1 (TDP1): qHTS in cells in presence of CPT | AID 686979, 2013 | 420,000 tested, 12% active | chicken DT40 Tdp1-/-;hTDP1 cells + 20 nM CPT, ATP luminescence, 48 h | Potency, µM (series often up to 46.2 µM), without a hit: top-dose activity change, negative = growth inhibition, hits mostly inhibitors; further: potency means the concentration at half of the fitted maximal effect; on the % scale 0 is the no-effect control and ±100 the full control effect; nearly all actives have a fitted effect of over 55% in size
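Chicken DT40 Tdp1-/- cells stably complemented with human TDP1 were seeded at 400 cells/well in medium containing 20 nM camptothecin, exposed to pin-transferred compounds, and grown at 37 °C for at least 48 hr. Viability was read as ATP luminescence.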
DT40 TDP1 no CPT – qHTS for Inhibitors of human tyrosyl-DNA phosphodiesterase 1 (TDP1): qHTS in cells in absence of CPT. DT40 Tdp1-/- hTDP1 cells, no CPT, ATP luminescence, 48 h. Potency, µM (top dose mostly 46.2 µM), inactives show at the highest dose activity change, negative = growth inhibition, hits mostly inhibitors. 420,000 tested, 15% active. AID 686978, 2013; further: potency means the concentration at half of the fitted maximal effect; on the % scale 0 is the no-effect control and ±100 the full control effect; nearly all actives have a fitted effect of over 55% in size
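Luminescent ATP content (CellTiter-Glo) served as the growth readout. Knockout chicken DT40 cells expressing human TDP1 were exposed to compounds without camptothecin for a minimum 48 hr at 37 °C.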
IL1B secr inh – qHTS for Inhibitors of Inflammasome Signaling: IL-1-beta AlphaLISA Primary Screen | THP-1 LPS/ATP IL-1B secretion, AlphaLISA, 16 h; stronger effect = lower value | 360,000 tested, 4.7% active | activity change, % at 57.5 µM; in the data active means activity change below about -50%; inconclusive means mostly about -30% to -49%; further: on the % scale 0 is the no-effect control and ±100 the full control effect
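THP-1 cells pretreated 1 hr with compounds (up to 57.5 uM final), then stimulated with LPS (250 ng/mL final) plus ATP (1.25 mM final); secreted IL-1B measured by AlphaLISA after 16 hr, decreased signal indicating inhibition.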
The depositor's hits bear a star; [ ] = remark or other dose. Unless noted, the call rests on the fitted dose curve; in most records, active means well fitted curve in the direction sought with a large enough effect; inconclusive means small, poorly fitted or top-dose-only effect, or another doubt; inactive means no such curve, though single readings can be large; an effect the other way counts as inactive or inconclusive.

Results for CCOc1cccc(C(=O)N(Cc2ccc(N(C)C)cc2)CC2CCCO2)c1 (stereo not given) ?
TGFb inhibitor: inconclusive; HepG2 viability: -2%; TDP1 inh: 5%; DT40 TDP1 CPT: 15µM*; DT40 TDP1 no CPT: 16µM*

How did Cc1c(C(=S)Nc2ccccc2)cnn1-c1ccc([N+](=O)[O-])cc1 do in these assays?
TGFb inhibitor: -14%; HepG2 viability: -36%; TDP1 inh: 8%; DT40 TDP1 CPT: 16µM*; DT40 TDP1 no CPT: inconclusive; IL1B secr inh: 0

How did CCOC(=O)C1CCCN(C(=O)c2[nH]c3ccccc3c2Sc2ccc(Cl)cc2)C1 (stereo not given) do in these assays?
TGFb inhibitor: inconclusive; HepG2 viability: -106%; TDP1 inh: 9%; DT40 TDP1 CPT: inconclusive; DT40 TDP1 no CPT: inconclusive

How did CCOC(=O)[C@]12CCC=C1N(Cc1ccc3c(c1)OCO3)C(=O)[C@H](CC(=O)NCc1ccc(OC)c(OC)c1)C2 do in these assays?
DT40 TDP1 CPT: inconclusive; DT40 TDP1 no CPT: inconclusive; IL1B secr inh: -20

How did Cn1nnnc1SCCNCc1ccccc1OCc1ccccc1Cl do in these assays?
TGFb inhibitor: 0%; HepG2 viability: -19%; TDP1 inh: 0%; DT40 TDP1 CPT: inconclusive; DT40 TDP1 no CPT: 13µM*; IL1B secr inh: -50*

How did N#Cc1ccccc1NC(=O)C(=O)NCC(c1ccc2c(c1)OCO2)N1CCN(c2ccccc2)CC1 (stereo not given) do in these assays?
TGFb inhibitor: 7%; HepG2 viability: 0%; TDP1 inh: 4%; DT40 TDP1 CPT: inconclusive; DT40 TDP1 no CPT: 8.2µM*

Results for Cc1nc(NCc2c(F)cccc2F)sc1-c1ccn(CCN2CCOCC2)n1 ?
DT40 TDP1 CPT: 10%; DT40 TDP1 no CPT: -8%

What do the screens show for `Cc1ccc(CCNC(=O)Cn2ncc3c(=O)oc4ccccc4c32)cc1`?
TGFb inhibitor: -6%; HepG2 viability: -13%; TDP1 inh: 1%; DT40 TDP1 CPT: 1%; DT40 TDP1 no CPT: -17%

How did O=S(=O)(c1ccccc1)N1CCN(C(=S)Nc2ccc(Br)cc2)CC1 do in these assays?
TGFb inhibitor: 0%; HepG2 viability: 4%; TDP1 inh: 4%; DT40 TDP1 CPT: inconclusive; DT40 TDP1 no CPT: -11%; IL1B secr inh: -50*

How did O=C(O)c1ccc2cccnc2c1O do in these assays?
TGFb inhibitor: 9%; HepG2 viability: 12%; TDP1 inh: -3%; DT40 TDP1 CPT: 0%; DT40 TDP1 no CPT: -1%; IL1B secr inh: 16

How did CNc1c(Br)cc(/C=C2\C=C(C(O)c3cc(Br)c(NC)c(Br)c3)c3ccccc32)cc1Br (stereo not given) do in these assays?
TGFb inhibitor: -6%; HepG2 viability: -16%; DT40 TDP1 CPT: inconclusive; DT40 TDP1 no CPT: -29%

What do the screens show for `COc1ccccc1Cc1c(C2CCCCC2)nc2ccc(C)cn12`?
TGFb inhibitor: 16µM*; HepG2 viability: -51%; DT40 TDP1 CPT: 21µM*; DT40 TDP1 no CPT: 23µM*; IL1B secr inh: -17

What do the screens show for `Cc1ccc(C(C(=O)NCc2ccco2)N(C(=O)CNC(=O)c2cccs2)c2ccc(C)cc2C)cc1` (stereo not given)?
TGFb inhibitor: 0%; HepG2 viability: -6%; TDP1 inh: 2%; DT40 TDP1 CPT: 29µM*; DT40 TDP1 no CPT: 6.5µM*; IL1B secr inh: 23

How did CC(C)(C)c1nnc2sc(SCCN3C(=O)c4ccccc4C3=O)nn2c1=O do in these assays?
TGFb inhibitor: -11%; HepG2 viability: -14%; TDP1 inh: 3%; DT40 TDP1 CPT: -13%; DT40 TDP1 no CPT: -1%; IL1B secr inh: -5

Results for COc1ccc2c(c1)c(CC(=O)Nc1ccccc1OC)c(C)n2C(=O)c1ccc(Cl)cc1 ?
TGFb inhibitor: -31%; HepG2 viability: -1%; TDP1 inh: 0%; DT40 TDP1 CPT: inconclusive; DT40 TDP1 no CPT: inconclusive; IL1B secr inh: 0

Results for Cc1ccccc1N1CCN(C(=O)c2ccc(Oc3ccc(C(F)(F)F)cn3)cc2)CC1 ?
TGFb inhibitor: -7%; HepG2 viability: -17%; TDP1 inh: 6%; DT40 TDP1 CPT: 8.9µM*; DT40 TDP1 no CPT: 13µM*; IL1B secr inh: -73*

Results for COc1ccc(CS(=O)(=O)/C(Cl)=C(/Cl)C(=O)Nc2ccc(OC)nc2)cc1 ?
TGFb inhibitor: inconclusive; HepG2 viability: -107%; TDP1 inh: 1%; DT40 TDP1 CPT: 0.58µM*; DT40 TDP1 no CPT: 0.58µM*; IL1B secr inh: -120*

How did O=C(NC(c1ccccc1)C(Cl)(Cl)Cl)c1ccccc1 (stereo not given) do in these assays?
TGFb inhibitor: -4%; HepG2 viability: -20%; TDP1 inh: -1%; DT40 TDP1 CPT: 21µM*; DT40 TDP1 no CPT: 21µM*; IL1B secr inh: -10

What do the screens show for `COc1cc(C(CC(=O)NCc2ccccc2Cl)N2Cc3ccccc3C2=O)cc(OC)c1OC` (stereo not given)?
TGFb inhibitor: 4%; HepG2 viability: 2%; TDP1 inh: 3%; DT40 TDP1 CPT: -8%; DT40 TDP1 no CPT: -22%

What do the screens show for `COc1cc(S(=O)(=O)N(CCc2ccccc2)Cc2cccs2)ccc1-n1cnnn1`?
TGFb inhibitor: 20%; HepG2 viability: -1%; TDP1 inh: 3%[56.1 µM]; DT40 TDP1 CPT: -22%; DT40 TDP1 no CPT: -21%; IL1B secr inh: 8

How did Cc1cnc(C)c(-c2cc(F)cc3c2OC(CNC(=O)CN2CCCC2)C3)n1 (stereo not given) do in these assays?
DT40 TDP1 CPT: 9%; DT40 TDP1 no CPT: -17%

How did COC(=O)c1ccc(NC(=O)CN2CCN(S(=O)(=O)c3cc(Cl)ccc3OC)CC2)cc1 do in these assays?
TGFb inhibitor: 11%; HepG2 viability: 14%; TDP1 inh: -1%; DT40 TDP1 CPT: inconclusive; DT40 TDP1 no CPT: 16µM*; IL1B secr inh: 17

What do the screens show for `O=c1c2oc3ccccc3c2n(Cc2ccccc2Cl)c(=O)n1Cc1ccc2c(c1)OCO2`?
TGFb inhibitor: 2%; HepG2 viability: -9%; TDP1 inh: 0%; DT40 TDP1 CPT: -2%; DT40 TDP1 no CPT: inconclusive

What do the screens show for `CCc1ccc(N(CC)C(=O)c2ccc3c(=O)n4c(nc3c2)CCCCC4)cc1`?
HepG2 viability: -43%; TDP1 inh: 5%; DT40 TDP1 CPT: inconclusive; DT40 TDP1 no CPT: 16µM*

Results for C=CCSc1nc2c(cnn2-c2ccccc2)c(=O)n1N ?
TGFb inhibitor: -16%; HepG2 viability: -5%; DT40 TDP1 CPT: 5%; DT40 TDP1 no CPT: -28%

Results for CCCCN1C(=O)CC(Sc2ncccc2C(=O)O)C1=O (stereo not given) ?
TGFb inhibitor: -1%; HepG2 viability: -5%; TDP1 inh: -5%; DT40 TDP1 CPT: -8%; DT40 TDP1 no CPT: -2%; IL1B secr inh: 0
